Consider 40 molecules from PubChem BioAssay (NCI).

About 83,000 compounds went through this panel and 20% of them were active in at least one assay; those are over-represented in the sample as a whole.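 Percent growth is the endpoint: 0 to 100 indicates growth inhibition (40 means 60% inhibition), 0 means no net growth, and negative values indicate cell death.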 Unmarked numbers belong to inactive results. The source made the active and inactive calls.

The test system of the test is NCI-H460 lung. The test is described as follows: NCI-60 one-dose screen, 48 h (100 = growth as untreated, 0 = no growth, -100 = all killed). Particulars: 10 µM unless noted. The procedure:
Growth inhibition of the NCI-H460 human Non-Small Cell Lung tumor cell line is measured as a screen for anti-cancer activity. Cells are grown in 96 well plates and exposed to the test compound for 48 hours. Compounds are tested at a single concentration, which is 10^-5 M for most compounds. The reported endpoint is percent growth (GI% or GIPRCNT), where numbers from 0 - 100% represent growth inhibition, and numbers from -100% - 0 represent cell death. For example, a value of 40 represents 60% growth inhibition. A value of 0 means no net growth occurred over the course of the experiment. A value of -40 indicates 40% of cells at the beginning of the experiment died by the end of the experiment. A value of -100 means all cells are dead at the end of the experiment.
NCI-60 Human Tumor Cell Lines Screen was performed using the standard one-dose NCI protocol, which is described in more detail at https://dtp.cancer.gov/discovery_development/nci-60/default.htm.
Compounds with GIPRCNT values below 10 were considered active. Activity score was based on GIPRCNT using the following formula: […]
Score is 0 for GIPRCNT values of 100 or above, 50 for GIPRCNT values of 0, and 100 for GIPRCNT values of -100.
As to `O=C(Nc1ccc(-n2ccc3c(NC(=O)c4ccccc4)ncnc32)cc1)Nc1cccc(Cl)c1Cl`, the growth was -48.4% (active). Next, `COc1cc(NS(C)(=O)=O)ccc1Cc1c2ccccc2nc2ccccc12`: -1.15% (active). Next, `COc1ccc(-c2nnc(SCC(=O)N3CCN(c4cc5c(cc4F)c(=O)c(C(=O)O)cn5C4CC4)CC3)o2)cc1OC`: 104%. Turning to `COc1cc(NC(C)CCCN2C(=O)c3ccccc3C2=O)c2nc(C)ccc2c1OC` (stereo not given), the growth is 103%. With `O=C(Nc1cccc(-n2ccc3c(NC(=O)c4ccccc4)nccc32)c1)Nc1cc(C(F)(F)F)cc(C(F)(F)F)c1` the figure was 2.99% (active); with `COc1ccccc1S(=O)(=O)Nc1ccc2c3c(cc(-c4ccoc4)nc13)C(=O)N2C`, 70.9%; with `C#CCn1c(-c2cc(OC)c(OC)cc2Br)nc(-c2ccccc2)c1-c1ccccc1`, 10.8%. Next, `COC(=O)c1oc2c(C(=O)/C=C/c3ccc(OC)cc3)c(OCCN3CCOCC3)ccc2c1C`: -20.9% (active). Next, `COCCNC(C(=O)c1ccccc1)c1ccccc1` (stereo not given): 108%; `CC(=O)Cc1cccnc1`: 105%; `NC(=NCCCOc1ccc(F)cc1)Nc1ccc(Cl)c(Cl)c1`: 74.3%. In the case of `COc1cccc(C2CC(c3cc(OC)c(OC)c(OC)c3)=NN2)c1` (stereo not given), the growth is 93.7%. With `CC(C)(C)C(=O)Nc1nc2c(s1)CCc1ccn(S(=O)(=O)c3ccccc3)c1-2` the figure was 96.2%; with `COc1ccc(-c2nn(-c3cccc(Cl)c3)cc2-c2cc(-c3ccc(Br)cc3)[nH]c(=O)c2C#N)cc1`, 48.9%.

Take `NCC(=O)NS(=O)(=O)OC[C@H]1O[C@@H](n2cnc3c(N)ncnc32)[C@H](O)[C@@H]1O`: the growth was 3.35% (active).

Turning to `Cc1cc(Nc2ccc(Cl)c(Cl)c2)nc(N)n1`, the growth was 94.3%. Turning to `Cc1cn(-c2nc3c(c(NCc4ccccc4)n2)COCC3)c2cccc(C(N)=O)c12`, the growth was 45.8% [0.5 µM].

Turning to `O=C(O)c1ccccc1C(=O)c1ccc(I)cc1`, the growth is 105%. Next, `O=C(Nc1ccc(-n2cc(-c3ccncc3)c(-c3ccc(O)c(Cl)c3)n2)cc1)c1ccc(Cl)c(Cl)c1`: 22.3%.

As to `COc1ccc(-c2nn(-c3ccc(NC(=O)c4ccc(Cl)c(C(F)(F)F)c4)cc3)cc2-c2ccncc2)cc1Cl`, the growth is 11.3%. Next, `O=C(O)c1ccc(-c2nn(-c3ccc(C(=O)O)cc3)cc2/C=N/Nc2c(F)c(F)cc(F)c2F)cc1`: 114%.

In the case of `C=CC(=O)NC(=O)Nc1ccccc1Cl`, the growth was 102%. On to `S=c1n(CNc2ccc(Cl)nn2)nc(-c2cc(Cl)cc(Cl)c2Cl)n1/N=C/c1ccc(Cl)cc1`, for which the growth is 110%. With `COc1ccc(C(=O)NC(=O)Nc2ccc3c(c2)NC(=O)/C3=C\c2[nH]c(C)c(C(=O)O)c2C)cc1`, the growth is 100%.

In the case of `CC1=C[S+](c2ccccc2)c2cccc3cc4ccccc4c1c23` (stereo not given), the growth is -32.6% (active). Next, `O=C1C(SCCO)=C(SCCO)C(=O)N1c1ccc(-c2ccccc2)cc1`: 108%; `O=C1c2ccccc2OC=C(c2ccccc2)N1CCCCNc1ccc(F)cc1`: 97.9%. With `CCCCN(CCCC)c1ccc(C(=N)c2ccc(N(C)C)cc2)cc1` the figure was -88.5% (active); with `CC(C)(C)OC(=O)N1CCN(CCn2cc(C(F)(F)F)c3c(Cl)ncnc32)CC1`, 59.3%. On to `COc1ccc(OCC(O)CN2CCN(c3ccc(Cl)cc3)CC2)cc1` (stereo not given), for which the growth was 93.4%. Next, `Nc1nccc(=S)[nH]1`: 107%; `COc1cc(-c2nc3ccccc3s2)ccc1OCc1nc2n(n1)S(=O)(=O)c1ccccc1N2c1ccccc1`: 110%.

On to `Cc1ccc[n+](CC(=O)c2cccc3ccccc23)c1`, for which the growth is 111%. For `C=CCn1c(SCC(=O)Nc2ccc(C(=O)/C=C/c3cc(OC)c(OC)c(OC)c3)cc2)nnc1-c1ccc(OC)cc1`, the growth was 0.762% (active). With `COc1ccc(-c2nnc(SCC(=O)Nc3ccc(C(=O)/C=C/c4ccccc4)cc3)o2)cc1OC` the figure was 103%; with `CC(=O)Nc1ccc([I+]c2ccc([N+](=O)[O-])cc2)cc1`, 104%. As to `c1ccc(CNCCN(CCNCc2ccccn2)Cc2ccc3ccccc3c2)nc1`, the growth is -7.2% (active). With `CCOC(=O)C1=C(N)Oc2cc(OC)ccc2C1c1ccc(F)c(F)c1` (stereo not given) the figure was 16.8%. Next, `CCn1c(SCC(=O)c2ccc(Br)cc2)nnc1-c1cc2c([nH]c3ccccc32)c(-c2cccc(O)c2)n1`: 68.1%. With `CC12CCC3C(CCC4CC(O)CCC43C)C1C/C(=C/O)C(=O)O2` (stereo not given) the figure was 110%.
